About 910 (0.41%) of roughly 220,000 compounds were called active.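 How the source made its calls: active means primary inhibition above the hit cutoff, then over 50% inhibition at one or more dose response concentrations (cut at about 23% in these data, passing the limit was not always enough); inconclusive means conflicting primary data, or primary hits not chosen for dose response; inactive means low primary inhibition, or under 50% at every dose.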 For the sample, actives were picked, then their nearest neighbours and some compounds at random. Entries with a potency or affinity are not part of this list.

This test deals with Aminopeptidase N (Plasmodium falciparum (isolate 3D7)) (UniProt O96935). Briefly: P. falciparum M1AAP inhibitors, biochemical, fluorogenic H-Leu-NHMec substrate, 1536-well (AID 1445).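 Further: plate controls were DMSO full reaction for no effect and no enzyme background for full effect.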 As to conditions: recombinant M1AAP, H-Leu-NHMec fluorogenic kinetic assay; at 30 µM, active compounds read high unless noted.
Aminopeptidase N (Plasmodium falciparum (isolate 3D7)), sequence (O96935 whole entry, looked up): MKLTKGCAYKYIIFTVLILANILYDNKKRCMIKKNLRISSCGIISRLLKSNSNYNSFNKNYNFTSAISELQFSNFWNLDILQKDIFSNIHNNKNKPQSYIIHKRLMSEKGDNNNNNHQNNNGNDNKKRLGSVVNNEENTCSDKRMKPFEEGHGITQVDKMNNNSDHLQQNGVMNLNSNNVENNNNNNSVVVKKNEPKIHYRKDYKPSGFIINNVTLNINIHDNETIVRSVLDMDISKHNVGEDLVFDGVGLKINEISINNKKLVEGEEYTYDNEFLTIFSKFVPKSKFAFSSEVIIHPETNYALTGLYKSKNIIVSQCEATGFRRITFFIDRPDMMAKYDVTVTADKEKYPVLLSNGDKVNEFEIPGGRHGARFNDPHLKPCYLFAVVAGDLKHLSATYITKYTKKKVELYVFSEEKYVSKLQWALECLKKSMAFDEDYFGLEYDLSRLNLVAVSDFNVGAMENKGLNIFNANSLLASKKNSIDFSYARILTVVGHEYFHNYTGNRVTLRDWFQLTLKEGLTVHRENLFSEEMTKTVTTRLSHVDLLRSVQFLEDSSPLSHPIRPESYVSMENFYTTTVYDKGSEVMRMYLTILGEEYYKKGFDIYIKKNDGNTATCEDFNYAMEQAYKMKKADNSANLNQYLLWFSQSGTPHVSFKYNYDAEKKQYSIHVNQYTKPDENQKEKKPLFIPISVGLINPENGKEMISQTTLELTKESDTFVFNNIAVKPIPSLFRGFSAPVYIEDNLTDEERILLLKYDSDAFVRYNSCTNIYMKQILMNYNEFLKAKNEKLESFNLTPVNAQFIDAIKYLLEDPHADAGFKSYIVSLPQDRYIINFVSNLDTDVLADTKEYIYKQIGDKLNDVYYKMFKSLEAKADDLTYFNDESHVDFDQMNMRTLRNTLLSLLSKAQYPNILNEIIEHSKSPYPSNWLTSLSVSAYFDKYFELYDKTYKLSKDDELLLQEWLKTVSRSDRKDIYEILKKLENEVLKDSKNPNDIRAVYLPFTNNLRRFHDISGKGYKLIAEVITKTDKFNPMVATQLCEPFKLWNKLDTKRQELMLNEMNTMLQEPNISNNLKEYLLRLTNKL
Take `CCOC(=O)c1[nH]c2c(c1C)C(=O)CC(c1ccco1)C2` (stereo not drawn): the inhibition was 15.3% (inactive). In the case of `COC(=O)COC(=O)c1ccc(-n2nnnc2SC)cc1`, the inhibition was -3% (inactive).

Take `CC12CC(NC(=O)N1CCc1ccccc1)c1ccccc1O2` (stereo not drawn): the inhibition is 4.6% (inactive). `Cc1ccc([N+](=O)[O-])cc1NC(=O)Nc1ccc(S(N)(=O)=O)cc1`: the inhibition was -7.81% (inactive).

As to `COc1cccc(N2CC(C)Cn3c2nc2c3c(=O)n(CCN3CCOCC3)c(=O)n2C)c1` (stereo not drawn), the inhibition was 2.83% (inactive). For the molecule `COc1cccc(N2CCN(CC(=O)Nc3nnc(-c4ccccc4)s3)CC2)c1`, the inhibition is -5.75% (inactive). Consider `COc1ccccc1NS(=O)(=O)c1ccc(Cl)c(NC(=S)NC(=O)C2CCCC2)c1`, for which the inhibition was 6.44% (inactive). For the molecule `Cc1cnc(C(=O)Nc2ccccc2F)cn1`, the inhibition is 0.48% (inactive).

For `COc1cc(/C=C2/C(=N)N3C=CSC3=NC2=O)ccc1OCCCOc1cc(C)ccc1C`, the inhibition was -5.49% (inactive). The same measure for `CC(C(=O)NC1=NCCS1)N1C(=O)c2ccccc2C1=O` (stereo not drawn): 22.3% (inactive); for `CC(C)CC(C(=O)Nn1cnnc1)N1C(=O)c2ccccc2C1=O` (stereo not drawn): 25.1% (active); for `COc1cc(/C=C2\SC(=S)N(Nc3ccccc3)C2=O)ccc1O`: 13.9% (inactive). Then `CC(C)C(=O)N1CCC(CN=CC2=C(O)CC(C)(C)CC2=O)CC1`, with 6.11% (inactive); and `CN(C)c1ccc(NC(=O)c2sc(SCC(=O)Nc3ccc(Br)cc3)nc2N)cc1`, with 4.44% (inactive). As for `CCOc1ccccc1NC(=O)/C(C#N)=C/c1c(C)nn(-c2ccccc2)c1Cl`, the inhibition is 4.31% (inactive). Take `O=S(=O)(Nc1cccc(S(=O)(=O)N2CCCCCC2)c1)c1ccccc1`: the inhibition was -2% (inactive).

With `Cc1ccc2nc(-c3ccc(NC(=O)CSCC(=O)O)cc3)sc2c1`, the inhibition was 7.29% (inactive). `C=CCc1cccc2cc(C(=O)NNC(=O)c3ccncc3)c(=O)oc12`: the inhibition was 20.9% (inactive). Then `COc1ccccc1NC(=O)c1cc([N+](=O)[O-])ccc1NCCN1C(=O)CCC1=O`, with 10.1% (inactive).

On to `CN(C)c1ccc(NC(=O)c2sc(SCC(=O)Nc3nccs3)nc2N)cc1`, for which the inhibition was 25.2% (active). As for `CC1CN(Cc2c(O)ccc3c2oc(=O)c2ccccc23)CC(C)O1` (stereo not drawn), the inhibition was 4.75% (inactive). Turning to `Cc1ccc(COc2ccccc2-c2cc(C(=O)N/N=C/c3cccnc3)[nH]n2)cc1`, the inhibition was 4.58% (inactive). In the case of `Cc1ccc(SCC(=O)c2ccc[nH]2)cc1`, the inhibition is 2.44% (inactive). Consider `Cc1cc(-c2nnc(SCC(=O)Nc3nc(-c4ccccc4)cs3)o2)no1`, for which the inhibition is 17.1% (inactive). Take `N#CC1=C(N)C2=CCCC[C@H]2[C@H](c2ccccc2)C1(C#N)C#N`: the inhibition was 0.19% (inactive).

Take `CCOC(=O)Cc1nnc(NC(=O)C(CC)Sc2nnc3c4ccccc4n(C)c3n2)s1` (stereo not drawn): the inhibition was 23.4% (active).

As to `Cc1ccc(N=N/C(=C\O)C(=O)c2ccncc2)cc1`, the inhibition was 27.6% (active).

As for `O=C1c2oc3ccccc3c(=O)c2C(c2cccs2)N1CCCN1CCOCC1` (stereo not drawn), the inhibition is 16.3% (inactive).

On to `COc1ccc([N+](=O)[O-])cc1NS(=O)(=O)c1ccccc1`, for which the inhibition was 6.84% (inactive). Turning to `COC(=O)CSC1=C(C#N)C(c2ccc(F)cc2)CC(=O)N1` (stereo not drawn), the inhibition is -0.52% (inactive). With `CN1C(=O)/C(=C/c2ccccc2OCc2ccc(C(=O)O)cc2)NC1=S`, the inhibition was 22.6% (inactive). The same measure for `Cc1ccc2c(c1)-c1c(cnn1CC(=O)NC(C)CCc1ccco1)CO2` (stereo not drawn): 25.2% (active). As for `CCCCc1ccc(NC(=O)COc2ccc(C(=O)Nc3ccccc3C)cc2)cc1`, the inhibition is -2.91% (inactive). As for `CCc1cc(=O)oc2c(CN3CCCC3)c(O)c(Cl)cc12`, the inhibition is 18.3% (inactive).

Regarding `COC(=O)CN1C(c2ccc(Cl)cc2)=Nc2ccc(Cl)cc2C1c1ccccc1` (stereo not drawn), the inhibition was 8.62% (inactive).

Consider `CC(C)NS(=O)(=O)c1ccc(CCC(=O)NCc2cccnc2)cc1`, for which the inhibition is 3.94% (inactive). On to `Brc1ccc(C2Nc3cccc4cccc(c34)N2)s1`, for which the inhibition is 1.05% (inactive). For `Cc1ccc([N+](=O)[O-])cc1/C=N/Nc1nnnn1-c1ccccc1`, the inhibition is -4.44% (inactive). For `Cc1cccc(CN2CCN(CCCc3ccccc3)CC2)c1`, the inhibition is -1.11% (inactive). `O=C(Cn1nnc(-c2ccc3c(c2)OCO3)n1)N1CCOCC1`: the inhibition was 0.39% (inactive). In the case of `COc1ccc(C2=NN(c3ccccc3)C(=O)/C2=C\c2ccc(O)c(OC)c2)cc1`, the inhibition is 8.38% (inactive). On to `CN(C)S(=O)(=O)c1ccc(C(=O)N2CCN=C2SCc2cccnc2)cc1`, for which the inhibition is -3.94% (inactive). Turning to `Cc1cccc(N2CCN(C(=O)CC(NC(=O)c3ccccc3)c3ccccc3)CC2C)c1` (stereo not drawn), the inhibition was -5.51% (inactive). Turning to `CCCc1nnc(NC(=O)CCC(=O)N2CCN(S(=O)(=O)c3ccc(C)cc3)CC2)s1`, the inhibition was 3.35% (inactive).

Consider `CN1CCN(Cc2nc3ccccc3c(=O)n2Cc2nc(-c3ccc([N+](=O)[O-])cc3)cs2)CC1`, for which the inhibition was 11.9% (inactive).

Regarding `CCOC(=O)CC1C(=O)NCCN1C(=O)c1cc2c(=O)n3ccccc3nc2s1` (stereo not drawn), the inhibition is -1.82% (inactive).

As for `COc1ccc(NC(=O)c2oc3ccccc3c2NC(=O)C(C)(C)C)cc1`, the inhibition is 6.73% (inactive). Then `Cc1ccc(CNC(=O)CSc2nc3ccsc3c(=O)n2Cc2ccccn2)cc1`, with 15.8% (inactive); and `CC(=NCc1cccnc1)C1=C(O)c2ccccc2C1=O`, with 4.58% (inactive).

For `CCOP(=O)(O)c1cccc(OCCOCCOc2cccc(P(=O)(O)OCC)c2)c1`, the inhibition is -1.13% (inactive).

Take `Cc1ccc2nc(NC(=O)CSc3nncc(=O)n3N)sc2c1`: the inhibition is -3.78% (inactive). In the case of `O=c1c2cc(NC(=S)NC3CC3)ccc2nc2n1CCCCC2`, the inhibition was -0.67% (inactive). `O=C(NCc1ccccc1F)C1CCN(C(=O)c2sccc2-n2cccc2)CC1`: the inhibition was 3.14% (inactive). Turning to `COc1ccc(C(=O)/C(C#N)=N/Nc2cccc([N+](=O)[O-])c2)cc1`, the inhibition was 12.4% (inactive). Regarding `O=S(=O)(Nc1ccncc1Cl)c1cc(Cl)ccc1Cl`, the inhibition is 4.72% (inactive). For the molecule `COc1cccc(/C=N/n2c(-c3cccs3)n[nH]c2=S)c1`, the inhibition was 4.5% (inactive). For the molecule `CCC(=O)NC(=S)NNC(=O)COc1ccc(Br)cc1`, the inhibition is -1.75% (inactive). As for `COc1ccccc1N(C)S(=O)(=O)c1ccc(C(=O)OCC(=O)Nc2cc(C)on2)cc1`, the inhibition is -7.23% (inactive).

Consider `N#C/C(=C/c1ccc(F)cc1)S(=O)(=O)c1ccccc1`, for which the inhibition was -4.5% (inactive). Then `Cc1onc(-c2c(Cl)cccc2Cl)c1COC(=O)c1ccc(Cl)cc1`, with 0.11% (inactive); and `Cc1nn(-c2ccccc2)c(C)c1/C=N/NC(=O)c1cc(C23CC4CC(CC(C4)C2)C3)[nH]n1`, with 8.14% (inactive). `Cc1cc(N2CCCC2)c(C)cc1C=O`: the inhibition is 17.1% (inactive). As to `O=C1Nc2ccccc2N(O)N1c1ccc(S(=O)(=O)Nc2ccccn2)cc1`, the inhibition is 5.82% (inactive). Regarding `O=C(Nc1ccc2c(c1)OCCO2)c1c(F)c(F)c(F)c(F)c1F`, the inhibition is 10.6% (inactive). For the molecule `Nc1c(S(=O)(=O)c2ccccc2)c2nc3ccccc3nc2n1Cc1ccco1`, the inhibition is 21.5% (inactive).

As to `COc1ccc(C=C2C(=O)c3ccccc3C2=O)cc1O`, the inhibition was 13.7% (inactive). Take `CC(=O)Nc1ccc(NC(=O)Cn2nc([N+](=O)[O-])c(Br)c2C)cc1`: the inhibition is -1.26% (inactive).

As for `C=CCOc1ccc(/C=C2\SC(=S)N(N3CCOCC3)C2=O)cc1`, the inhibition is -2.77% (inactive). Then `O=C1OC(c2cccs2)=N/C1=C/c1ccc(-c2cccc(C(=O)O)c2)o1`, with 10.5% (inactive); and `COC(=O)C1=C(N)Oc2cc(C)n(CCCn3ccnc3)c(=O)c2C1c1ccc(Cl)cc1` (stereo not drawn), with 27.9% (active). The same measure for `C=CCNC(=O)c1ccc([N+](=O)[O-])c(Cl)c1`: 1.78% (inactive). Take `CCOC(=O)c1cccc(Nc2ncnc3ccccc23)c1`: the inhibition was 6.34% (inactive). For the molecule `O=C(CCC1CC(=O)Nc2ccccc21)NCc1ccc(F)cc1` (stereo not drawn), the inhibition is 5.98% (inactive). For the molecule `COc1ccc2nc(SCC(=O)N3CCCCC3)c(C#N)cc2c1`, the inhibition is 19.1% (inactive). Then `O=C(O)C(Cc1ccccc1)N1C(=O)/C(=C/c2cccs2)SC1=S` (stereo not drawn), with 11.1% (inactive); and `CC(=O)CCc1c(C)nc2ccc(C(=O)O)cc2c1Cl`, with 11.9% (inactive); and `O=C(COC(=O)/C=C/c1ccc(S(=O)(=O)N2CCOCC2)cc1)NCc1ccccc1`, with 7.02% (inactive).

For `O=S(=O)(Nc1nc2ccccc2nc1Cl)c1ccc2c(c1)OCCO2`, the inhibition is 15.8% (inactive). Then `O=S(=O)(Nc1ccc(O)c(Sc2nc3ccccc3s2)c1)c1ccc(Cl)cc1`, with 0.11% (inactive); and `O=C(Cn1cccc1C(=O)c1ccccc1)NCc1ccccn1`, with 4.68% (inactive). With `CC(C)(C)NC(=O)NC(=O)COC(=O)CCCc1c[nH]c2ccccc12`, the inhibition is 3.27% (inactive). As for `CC12COC3(C(=O)NCCc4ccccc4)CC1CCC32C` (stereo not drawn), the inhibition is 3.11% (inactive). `CCOc1ccccc1N(CC(=O)Nc1ccccc1C(=O)NCc1ccco1)S(C)(=O)=O`: the inhibition is 21% (inactive). For the molecule `COc1ccc(/C(N)=N/OC(=O)c2ccc3c(c2)OCO3)cc1OC`, the inhibition was 1.74% (inactive).

For `CCOc1cc(/C=N/NS(=O)(=O)c2ccccc2)ccc1OS(=O)(=O)c1ccc(C)cc1`, the inhibition is 14.5% (inactive). Turning to `COCCNC(=S)Nc1ccc(N2CCCCC2)cc1`, the inhibition was 2.09% (inactive). The same measure for `CSc1nnc(-c2ccccc2N=Cc2c(C)[nH]n(-c3ccccc3)c2=O)c(=O)[nH]1`: 11.9% (inactive).

For `CCOc1ccc(/C=C2\SC(=S)N(C(C(=O)O)c3ccccc3)C2=O)cc1OC` (stereo not drawn), the inhibition was 14.7% (inactive). Then `O=C(CCc1ccccc1)N/N=C/c1cc(Br)ccc1O`, with 16.7% (inactive); and `O=C(Nc1ccncc1)Nc1ccccn1`, with 3.11% (inactive).

`COC(=O)C1=C(C(=O)OC)[C@@H]2N(Cc3ccccc3)c3ccccc3[C@@]23C[C@@H](C(=O)OC)N=C3N1`: the inhibition is 7.23% (inactive).

With `Cc1ccnc(NC(=O)CCCOc2ccc(Cl)cc2C)c1`, the inhibition was -1.52% (inactive). On to `Cc1cccc(OCC(=O)N2CCN(C(=O)CCC3CCCC3)CC2)c1`, for which the inhibition is 22.4% (inactive). Take `CC(C)(O)C(=O)N=Nc1c(O)[nH]c2ccccc12`: the inhibition was 1.86% (inactive). As to `Cc1sc(NC(=O)CSc2nnc(-c3ccccc3)o2)c(C#N)c1C`, the inhibition was 25% (active). In the case of `O=C(/C=C/c1cccc([N+](=O)[O-])c1)NCc1ccc2c(c1)OCO2`, the inhibition is 6.01% (inactive).

Turning to `Cc1cccc(N2C(=O)CC(N3CCC(c4nc5ccccc5[nH]4)CC3)C2=O)c1` (stereo not drawn), the inhibition is 3.73% (inactive). With `NC(=O)CN1C(=O)C2CCCCN2C(=O)c2ccccc21` (stereo not drawn), the inhibition is -4.54% (inactive).

The inhibition is the relative decrease from the control value, in per cent.

These data come from PubChem BioAssay AID1445 (SRMLSC, 2008).
